Data taken from PubChem BioAssay AID1159580 (chemical genetic matrix, 2015).
The campaign covered roughly 5,500 compounds. About 2,000 (36%) were called active. Another 18% or so got no clear call; they are omitted. No stated cut-off is given here; in the data, active means normalized growth mostly below about 0.91 (no sharp cut-off); inconclusive means no clear call, values can overlap the other calls; inactive means mostly above about 0.92. The list shows a part of the results.

Experiment: chemical genetic growth profiling, strain panel (AID 1159580);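 further: tested at 20 µM; growth read once vehicle control cultures reached saturation at 30 °C; 1 = growth at the plate median or of vehicle wells; lower values mean less growth of the strain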
Conditions: S. cerevisiae deletion strains, growth OD

Measured: normalized growth

CC1=CCCC2C1(C)CCC(C)C2(C)CC/C(C)=C/C[n+]1cn(C)c2c(N)ncnc21 (centres undefined)
inactive: locus YAL021C, strain ccr4, hits give low values 0.944 | locus YAL030W, strain snc1, hits give low values 0.986 | locus YBL061C, strain skt5, hits give low values 1.01 | locus YBR009C, strain hhf1, hits give low values 0.928 | locus YBR023C, strain chs3, hits give low values 0.978 | locus YBR171W, strain sec66, hits give low values 0.977 | locus YBR231C, strain swc5, hits give low values 0.973 | locus YBR279W, strain paf1, hits give low values 0.96 | locus YCL011C, strain gbp2, hits give low values 0.943 | locus YCL016C, strain dcc1, hits give low values 0.932 | locus YCL069W, strain vba3, hits give low values 0.961 | locus YCR088W, strain abp1, hits give low values 0.991 | locus YDL005C, strain med2, hits give low values 0.984 | locus YDL040C, strain nat1, hits give low values 0.991 | locus YDR001C, strain nth1, hits give low values 0.976 | locus YDR069C, strain doa4, hits give low values 1.01 | locus YDR159W, strain sac3, hits give low values 1.06 | locus YDR195W, strain ref2 0.992 | locus YDR297W, strain sur2, hits give low values 0.996 | locus YDR334W, strain swr1, hits give low values 0.988 | locus YDR335W, strain msn5, hits give low values 0.955 | locus YEL003W, strain gim4, hits give low values 0.955 | locus YEL037C, strain rad23, hits give low values 0.987 | locus YEL061C, strain CIN8 (second series), hits give low values 0.976 | locus YER015W, strain faa2, hits give low values 0.963 | locus YER016W, strain bim1, hits give low values 0.994 | locus YER111C, strain swi4, hits give low values 0.984 | locus YFR010W, strain ubp6, hits give low values 0.996 | locus YGL167C, strain pmr1, hits give low values 0.976 | locus YGL173C, strain kem1, hits give low values 0.993 | locus YGL227W, strain vid30, hits give low values 0.985 | locus YGL240W, strain doc1, hits give low values 0.971 | locus YGL253W, strain hxk2, hits give low values 0.976 | locus YHR013C, strain ard1, hits give low values 0.917 | locus YHR027C, strain rpn1, hits give low values 1 | locus YHR030C, strain SLT2, hits give low values 0.946 | locus YHR079C, strain IRE1, hits give low values 0.951 | locus YHR142W, strain chs7, hits give low values 0.881 | locus YJL092W, strain hpr5, hits give low values 0.982 | locus YJL095W, strain BCK1 (second series), hits give low values 1.01 | locus YJL095W, strain BCK1, hits give low values 0.971 | locus YJL115W, strain asf1, hits give low values 0.978 | locus YJL129C, strain trk1, hits give low values 1 | locus YJL154C, strain vps35, hits give low values 0.983 | locus YJL164C, strain tpk1, hits give low values 0.935 | locus YJL166W, strain qcr8, hits give low values 0.963 | locus YJL187C, strain SWE1, hits give low values 0.991 | locus YJR066W, strain TOR1, hits give low values 0.94 | locus YKL160W, strain elf1, hits give low values 0.929 | locus YKR026C, strain gcn3, hits give low values 1.01 | locus YKR091W, strain srl3, hits give low values 0.977 | locus YLL001W, strain dnm1, hits give low values 0.908 | locus YLL026W, hits give low values 0.984 | locus YLL041C, strain sdh2, hits give low values 0.987 | locus YLR027C, strain aat2, hits give low values 0.986 | locus YLR113W, strain HOG1, hits give low values 0.891 | locus YLR221C, strain rsa3, hits give low values 1.02 | locus YLR258W, strain gsy2, hits give low values 0.969 | locus YLR262C, strain YPT6 (second series), hits give low values 1.03 | locus YLR320W, strain mms22, hits give low values 1 | locus YLR342W, strain FKS1, hits give low values 0.919 | locus YLR357W, strain rsc2, hits give low values 0.929 | locus YLR370C, strain arc18, hits give low values 0.961 | locus YLR384C, strain iki3, hits give low values 0.995 | locus YML120C, strain ndi1, hits give low values 0.931 | locus YMR058W, strain fet3, hits give low values 0.982 | locus YMR125W, strain sto1, hits give low values 0.936 | locus YMR129W, hits give low values 0.995 | locus YMR205C, strain PFK2, hits give low values 0.925 | locus YMR231W, strain pep5, hits give low values 1.02 | locus YNL183C, strain NPR1, hits give low values 0.968 | locus YNL209W, strain ssb2, hits give low values 0.932 | locus YNL248C, strain rpa49, hits give low values 0.98 | locus YNL322C, strain KRE1 (second series), hits give low values 0.996 | locus YNR049C, strain mso1, hits give low values 0.992 | locus YOR001W, strain rrp6, hits give low values 1.01 | locus YOR070C, strain gyp1, hits give low values 0.988 | locus YOR080W, strain dia2, hits give low values 1 | locus YOR083W, strain WHI5, hits give low values 0.908 | locus YOR106W, strain vam3, hits give low values 0.883 | locus YOR231W, strain MKK1, hits give low values 0.937 | locus YOR265W, strain rbl2, hits give low values 0.981 | locus YOR270C, strain vph1, hits give low values 0.95 | locus YPL051W, strain arl3, hits give low values 0.942 | locus YPL078C, strain atp4, hits give low values 0.896 | locus YPL106C, strain sse1, hits give low values 0.973 | locus YPL240C, strain hsp82, hits give low values 0.996 | locus YPL256C, strain CLN2, hits give low values 0.939
active: locus YAL026C, strain drs2, hits give low values 0.838 | locus YDR137W, strain rgp1, hits give low values 1.17 [resistant] | locus YDR392W, strain spt3, hits give low values 0.452 | locus YER155C, strain BEM2 (second series), hits give low values 0.644 | locus YNL071W, strain lat1, hits give low values 0.863 | locus YOR290C, strain snf2, hits give low values 0.844
